Reference: PubChem BioAssay (Tox21)
Records with an inconclusive call do not appear. Where a call stands in place of a potency, no number is given. Unmarked numbers belong to inactive results. Activity calls are given as the source filed them. Calls come from the whole dose curve; as a rule, active = well fitted cell-killing curve with a large enough effect in the repeat runs; inconclusive = weak or mixed curves, or effect the other way; inactive = flat fitted curve, though single readings scatter.

Legend:
[1] = cAMP Responsive Elements (CRE) small molecule antagonists, cell-based qHTS assay: qHTS cell viability counter screen (AID 2060913); note: nearly all actives have a fitted effect of over 40% in size
Method in brief: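 Steps: cells plated and held 18 hrs at 37 C/5% CO2; compounds and NKH477 (0.25 uM final) added; 3 hrs incubation; reporter substrate read; CellTiter-Glo added to measure cytotoxicity by luminescence.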

[2] = cAMP Responsive Elements (CRE) small molecule agonists, cell-based qHTS assay: qHTS cell viability counter screen (AID 2060914);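 note: viability read after 3 h of compound exposure; nearly all actives have a fitted effect of over 50% in size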
Method in brief: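 CRE-bla HEK293T cells in 10% dialyzed FBS medium were exposed to compounds for 3 h at 37C after 18 h plating. CellTiter-Glo was then added in the same wells, and luminescence was read after 30 min at room temperature.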

SMILES	Potency [1]	Potency [2]	viability change, negative = cytotoxic [1]	activity change, negative = cytotoxicity [2]
C/C(=C(\CCO)SS/C(CCO)=C(\C)N(C=O)Cc1cnc(C)nc1N)N(C=O)Cc1cnc(C)nc1N	inactive	inactive	–	–
CC(O)CCCCn1c(=O)c2c(ncn2C)n(C)c1=O (stereo unspecified)	inactive	inactive	–	–
CC[C@]12CCCN3CCc4c(n(c5ccccc45)C(=O)C1)[C@@H]32	inactive	inactive	–	–
CC1CC(C)C(=O)C1=O (stereo unspecified)	inactive	inactive	–	–
C[n+]1ccccc1/C=N/O	inactive	inactive	–	–
O=CCCc1ccccc1	inactive	inactive	–	–
Fc1ccccc1-c1ccccc1	inactive	inactive	–	–
CCCCOCCOCCO	inactive	inactive	–	–
COC(=O)c1ccc(OC)cc1	inactive	inactive	–	–
O=S(=O)(O)CCS	inactive	inactive	–	–
CCC(C(=O)OCCN(CC)CC)c1ccccc1 (stereo unspecified)	inactive	inactive	–	–
CCc1nn(C2CCCCC2)c2cc(C3(C#N)CCC(C(=O)O)CC3)ccc12 (stereo unspecified)	inactive	inactive	–	–
CCCCCCOC(=O)C(C)CC (stereo unspecified)	inactive	inactive	–	–
CCCCCC(C)N (stereo unspecified)	inactive	inactive	–	–
CCCC/C=C/CCCCO	inactive	inactive	–	–
C[C@@H](O)[C@H](N)C(=O)O	–	–	-1.62% [at 18.9 µM]	-10.8% [at 18.9 µM]
CCCCCCCCCCCCI	inactive	inactive	–	–
CN1[C@@H]2CC[C@H]1CC(OC(=O)C(CO)c1ccccc1)C2 (stereo partly specified)	inactive	inactive	–	–
NCCN1CCOCC1	inactive	inactive	–	–
CCCCCCCCCCCCCC(=O)OCC(O)CO (stereo unspecified)	inactive	inactive	–	–

SMILES	Potency [1]	Potency [2]	viability change, negative = cytotoxic [1]	activity change, negative = cytotoxicity [2]
NC(N)=O	inactive	inactive	–	–
O=C(O)c1cc(C(=O)O)cc([N+](=O)[O-])c1	inactive	inactive	–	–
C1COCCO1	inactive	inactive	–	–
C#CCOC(=O)[C@@H](C)Oc1ccc(Oc2ncc(Cl)cc2F)cc1	inactive	inactive	–	–
Cc1[nH]c(C)c(Cl)c(=O)c1Cl	–	–	2.74% [at 18.9 µM]	4.19% [at 18.9 µM]
CCCOCC(C)OCC(C)O (stereo unspecified)	inactive	inactive	–	–
C=CCOc1c(Br)cc(C(C)(C)c2cc(Br)c(OCC=C)c(Br)c2)cc1Br	inactive	inactive	–	–
ON=C1CCCCC1	inactive	inactive	–	–
CN(C)c1ccc(C=O)cc1	inactive	inactive	–	–
CCOC(=O)c1cccc(N)c1	inactive	inactive	–	–
CC(C)(CO)[C@@H](O)C(=O)NCCC(=O)O	inactive	inactive	–	–
O=S(=O)(O)CCO	inactive	inactive	–	–
CN(CCOc1ccc(NS(C)(=O)=O)cc1)CCc1ccc(NS(C)(=O)=O)cc1	inactive	inactive	–	–
CC1=CC=C(C(C)C)CC1	inactive	inactive	–	–
Cc1ccc(S(=O)(=O)NC2CCCCC2)cc1	inactive	inactive	–	–
Nc1nc2ccccc2n1Cc1ccc(F)cc1	inactive	inactive	–	–
CCCCC(=O)N(C)C	inactive	inactive	–	–
C=COCC(C)C	inactive	inactive	–	–
CC(=O)O[C@@H]1C(=O)O[C@@H]2[C@H]1OC(=O)[C@@H]2OC(C)=O	inactive	inactive	–	–
CCCCCCCCSCC	inactive	inactive	–	–

SMILES	Potency [1]	Potency [2]	viability change, negative = cytotoxic [1]	activity change, negative = cytotoxicity [2]
Oc1ccc2c(c1)Cc1ccccc1-2	inactive	inactive	–	–
CCCCCC(C)OC(=O)COc1ccc(Cl)c2cccnc12 (stereo unspecified)	inactive	inactive	–	–
O=C(O)Cc1c[nH]c2ccccc12	inactive	inactive	–	–
CCCCCCCC#N	inactive	inactive	–	–
C=Cc1c(C)c2cc3[nH]c(cc4nc(cc5nc(cc1[nH]2)C(C)=C5CCC(=O)O)C(CCC(=O)O)=C4C)c(C)c3C=C	inactive	inactive	–	–
CCN(CC)c1ccc(N=Nc2ccccc2)cc1	inactive	inactive	–	–
c1ccc2ncccc2c1	inactive	inactive	–	–
C=C(C)C1CC=C(C)C(OC(C)=O)C1 (stereo unspecified)	inactive	inactive	–	–
O=[N+]([O-])C(CO)(CO)CO	inactive	inactive	–	–
Nc1nc(-c2ccc([N+](=O)[O-])cc2)cs1	inactive	inactive	–	–
C/C=C(\C)C(=O)OCCc1ccccc1	inactive	inactive	–	–
CC(C)OC(=O)c1ccccc1	inactive	inactive	–	–
C1CCSC1	inactive	inactive	–	–
CC(=O)OCC(=O)[C@@]1(O)CC[C@H]2[C@@H]3CCC4=CC(=O)CC[C@]4(C)[C@H]3C(=O)C[C@@]21C	inactive	inactive	–	–
C[C@@H]1CCC[C@H](C)N1	inactive	inactive	–	–
CCOC(=O)C(=O)OCC	inactive	inactive	–	–
C[C@@H](CN1CC(=O)NC(=O)C1)N1CC(=O)NC(=O)C1	inactive	inactive	–	–
CC(=O)SCc1ccco1	inactive	inactive	–	–
